Screening results (PubChem)
The list is not random: actives were taken first. Their share in the collection is about 2.2%.
A549 viability: Nrf2 qHTS screen for inhibitors: counterscreen for cytotoxicity; Potency, µM (highest dose often 46 µM), for the others: at the highest dose activity change, negative = cytotoxicity, usual class: inhibitors; A549 ARE-Fluc cells, CellTiter-Fluor viability, 18-24 h; actives 0.16% (n = 390,000); note: potency is the fitted concentration of half-maximal effect; % is set by controls: 0 for no effect and ±100 for the full control effect
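A549 ARE_Fluc cells in 5% FBS OPTI-MEM were exposed to compounds in concentration-response for 18-24 h at 37 deg C. Viability was read by CellTiter-Fluor fluorescence (Ex 405/Em 525) after 30 min, before the luciferase read.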
GALK inhibitor: qHTS Assay for Inhibitors of Human Galactokinase (GALK); P51570; Purified GALK, Kinase-Glo residual ATP luminescence; Potency, µM (titrated, usually from 57.5 µM), for the others: at the highest dose activity change, negative = inhibition, hits mostly inhibitors; actives 0.007% (n = 270,000); AID 1868, 2009; note: potency is the fitted concentration of half-maximal effect; % is set by controls: 0 for no effect and ±100 for the full control effect
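Kinase-Glo Plus luminescence measured ATP left after a 1 h room-temperature reaction. The reaction used 5 nM GALK, 100 uM galactose and 35 uM ATP at pH 8.0 (20 mM HEPES, 5 mM MgCl2, 60 mM NaCl, 1 mM DTT, 0.01% BSA).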
Nrf2 block: Nrf2 qHTS screen for inhibitors; A549 ARE-Fluc reporter, luciferase luminescence, 18-24 h; Potency, µM (doses to about 46 µM), inactives show top-dose activity change, negative = inhibition, usual class: inhibitors; actives 2.1% (n = 360,000); note: potency is the fitted concentration of half-maximal effect; % is set by controls: 0 for no effect and ±100 for the full control effect; nearly all actives have a fitted effect of over 60% in size
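Nrf2 activity is the BugLite luminescence, read 15 min after reagent at room temperature, following CellTiter-Fluor cytotoxicity readout (30 min, 37C). Compound titrations were applied for 18-24 h to 5000 A549 ARE_Fluc cells/well in 5% FBS OPTI-MEM.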
Nrf2 ARE act: qHTS of Nrf2 Activators. Potency, µM (highest dose often 46.1 µM), inactives show at the highest dose activation, most hits filed as activators. AREc32 ARE-luciferase reporter (MCF7-derived line), luminescence, 24 h. actives 0.31% (n = 410,000); note: potency is the fitted concentration of half-maximal effect; % of control where 0% means no effect; nearly all actives have a fitted effect of over 65% in size
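Each well held 1000 AREc32 cells, which were incubated with compound for 24 hr at 37 deg C after overnight attachment, and ARE reporter activity was quantified by firefly luciferase luminescence.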
miR-21 reporter: qHTS Assay for Modulators of miRNAs and/orActivators of miR-21. 340,000 tested, under 10 active. AID 2288, 2010. Potency, µM (highest dose often 38.3 µM), without a hit: at the top dose activity change, positive = activation, hits mostly activators. HeLa miR-21 FLuc reporter, luciferase, 48 h;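 note: % of control where 0% means no effect; miR-21 action dims this reporter so a rising signal means less miR-21 action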
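Luminescence from a firefly luciferase reporter carrying a miR-21 binding site downstream, stably expressed under a CMV promoter in HeLa cells that make miR-21 endogenously, reports miRNA modulation after 48 h compound exposure up to approximately 40uM final.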
PI4K2A inh: qHTS for small molecular inhibitors of PI4K2A | Phosphatidylinositol 4-kinase type 2-alpha (Homo sapiens), Q9BTU6 | actives 0.13% (n = 420,000) | purified PI4K2A, ADP-Glo luminescence, 1 h; hits give low values | activity change, negative = inhibition, % at 76.9 µM | AID 1346378, 2018; in the data active = activity change below about -50%; inconclusive = mostly about -30% to -49%;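 note: -100% = wells without enzyme as full effect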
Target sequence (Q9BTU6 whole entry, looked up): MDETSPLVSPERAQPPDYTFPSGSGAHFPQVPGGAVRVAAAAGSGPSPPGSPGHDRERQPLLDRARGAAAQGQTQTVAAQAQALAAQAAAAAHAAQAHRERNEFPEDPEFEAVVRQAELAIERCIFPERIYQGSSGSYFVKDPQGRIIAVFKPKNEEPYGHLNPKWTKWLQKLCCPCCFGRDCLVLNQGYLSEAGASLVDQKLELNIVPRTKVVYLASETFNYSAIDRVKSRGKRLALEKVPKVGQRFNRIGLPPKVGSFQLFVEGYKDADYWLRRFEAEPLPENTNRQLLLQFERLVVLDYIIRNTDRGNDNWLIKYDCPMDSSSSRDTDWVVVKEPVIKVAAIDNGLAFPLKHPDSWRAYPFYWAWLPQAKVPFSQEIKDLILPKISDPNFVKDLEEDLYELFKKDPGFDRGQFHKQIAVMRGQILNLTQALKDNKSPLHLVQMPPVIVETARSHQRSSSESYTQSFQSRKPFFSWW
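Compounds are screened against recombinant PI4K2A using PI as substrate and ATP, the latter dispensed at 300 microM. Reactions run one hour at ambient temperature before ADP-Glo detection; full inhibition defined by wells lacking enzyme.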
* hit, by the source's call; ? = inconclusive; · = not tested or not shown; ! = not confirmed by another sample. Unless noted, calls come from the whole dose curve; as a rule, active = well fitted curve in the direction sought with a large enough effect; inconclusive = small, poorly fitted or top-dose-only effect, or another doubt; inactive = no such curve, though single readings can be large; an effect the other way counts as inactive or inconclusive.

SMILES	A549 viability	GALK inhibitor	Nrf2 block	Nrf2 ARE act	miR-21 reporter	PI4K2A inh
Cc1cc2oc(=O)cc(-c3ccccc3)c2c(C)c1-c1ccc(O)cc1	-9.7%	·	16.4µM*	6.1%	·	-0.5
COc1ccccc1-c1noc(CSc2nc3ccc(C)cc3[nH]2)n1	2.2%	·	?	4.1%	0.0%	2.5
O=C(CCc1ccccc1)N[C@H]1[C@H](O)CCC[C@@]12C(=O)N(Cc1ccccc1)c1ccc(-c3ccccc3)cc12	·	·	·	·	·	3.3
COc1cc2oc3ccccc3c(=O)c2cc1OC	-1.2%	·	6.8%	10µM*	-26.0%	-3.2
O=C(Nc1ccc(-c2nc3ccccc3o2)c(O)c1)c1cc(-n2cnnc2)ccc1Cl	·	0.1%	10.3µM*	2.0%	-0.1%	-2.4
CSC1(SC2=NCCN2)SC2(NCCN2)S1	7.31µM*	·	8.2µM*	23.9%	·	33.0
COC(=O)[C@]12C[C@H](CC(=O)NCC34CC5CC(CC(C5)C3)C4)C(=O)N(Cc3ccco3)C1=C[C@H](C(C)(C)C)O[C@@H]2C	·	·	·	·	·	1.3
C=CC[C@@H](CC(=O)N(CCO)Cc1ccccc1)C(=O)N[C@@H](COC(=O)[C@@H](CC=C)Cc1ccc(F)cc1)Cc1ccccc1	?	·	23.1µM*	-4.7%	·	1.5
CCc1ccc(/C=C2\SC(=S)N(CCCC(=O)Nc3ccccn3)C2=O)cc1	-13.4%	1.6%	23.1µM*	-2.8%	7.8%	-2.1
CCCC(C)C(=O)Nc1nc(C)c(-c2csc(Nc3ccc(Cl)cc3)n2)s1 (stereo unspecified)	-12.3%	-2.9%	14.6µM*	3.9%	22.5%	-3.4
CCCC1CCC2(CCC(=O)N2CCSc2ccccc2)CC1 (stereo unspecified)	·	·	·	·	·	-0.3
CN(C)c1ccc(N=Nc2ccc(C(=O)O)cc2)cc1	?	·	?	-1.1%	2.9%	-8.4
CSc1ccc(C2NN=C(c3ccccc3)S2)cc1 (stereo unspecified)	-0.9%	·	?	5.01µM*	·	?
COc1ccc(/C=C2\CCC(C3CCCC3)C2=O)cc1Cn1cccn1 (stereo unspecified)	6.3%	-2.8%	?	-0.3%	-5.9%	-0.7
COc1cccc(N2CCN(CC(=O)NCc3ccccc3C)CC2)c1	·	·	·	·	·	1.1
N#CC1=C(N)Oc2cc3ccccc3cc2C1c1cccs1 (stereo unspecified)	-17.2%	-1.5%	-23.3%	2.0%	19.8%	3.0
Cc1ccccc1OCc1n(CC(=O)OC2CC(C)CCC2C(C)C)c2ccccc2[n+]1C (stereo unspecified)	-13.0%	1.7%	18.4µM*!	-2.6%	?	7.2
O=C(NC(=S)Nc1cccc(Cl)c1N1CCCCC1)c1cccs1	?	·	·	7.8%	-7.7%	2.8
Nc1[nH]c(C(=O)c2ccccc2)c(-c2cccc3ccccc23)c1C(=O)c1c(-c2ccccc2)[nH]c2ccccc12	·	·	·	·	·	4.2
CCOc1ccc(-c2nnc(N3CCCCC3)c3ccccc23)cc1	-28.2%	2.9%	25.9µM*	-0.7%	0.6%	-1.4
COC(=O)CCCN1C(=O)c2cccc3cccc(c23)C1=O	1.4%	-2.5%	0.7%	12.6µM*	-28.7%	25.1
CC(C)(C)OC(=O)N[C@@H](Cc1ccccc1)c1nnc(SCC(=O)O)o1	-11.2%	3.4%	-3.3%	-0.6%	-3.3%	0.6
COc1ccc(CNC(=S)OC2CCC23CCC(c2ccccc2)CC3)cc1 (stereo unspecified)	·	·	·	·	·	-0.3
Cc1ccc(S(=O)(=O)N2[C@@H](c3ccc(C(C)(C)C)cc3)C(C(=O)O)=CC[C@H]2c2ccc(C(C)C)cc2)cc1	?	·	2.91µM*	2.8%	·	-5.2
COc1ccc(NC(=O)CN(C)S(=O)(=O)c2ccc3[nH]c4c(c3c2)CCCC4)cc1Cl	-2.9%	·	?	5.1%	14.9%	5.3
Cc1ccc(/C=C2\SC(=S)N(CCCC(=O)Nc3cccnc3)C2=O)cc1	?	-0.5%	11.6µM*	-2.0%	27.2%	-0.1
COc1ccc(C(=O)NC(Nc2ccc(C)cc2)C(Cl)(Cl)Cl)cc1 (stereo unspecified)	?	0.5%	20.6µM*	4.0%	11.0%	-1.5
